Laboratory results published in PubChem BioAssay (NCI).
The panel holds about 83,000 compounds, 20% with a hit somewhere; the sample as a whole holds those more often.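 Growth was measured after 48 h exposure to one concentration of compound in 96-well plates. Values under 10 count as active.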 Activity calls are given as the source filed them.

Columns and labels:
Experiment in all cases: NCI-60 one-dose screen, 48 h (100 = growth as untreated, 0 = no growth, -100 = all killed)
Settings in all cases: 10 µM unless noted
[1] = system: NCI-H226 lung
[2] = system: NCI-H322M lung
[3] = system: HOP-62 NSCLC
[4] = system: NCI-H460 lung
[5] = system: HOP-92 NSCLC
[6] = system: NCI-H522 lung
[7] = system: A549/ATCC NSCLC
[8] = system: 786-0 renal
[9] = system: COLO 205 colon
[10] = system: NCI-H23 lung

Measured: growth

COC(OC)C1=C(C)OC(N)=C(C#N)C12C(=O)Nc1ccccc12 (stereo not drawn)
active: [6] 6.48%
inactive: [1] 90.2% | [2] 98.3% | [3] 111% | [4] 97.2% | [5] 118% | [7] 114% | [8] 113% | [9] 102%

Cn1cc(-c2cc(N)n3nc(-c4cn(C)c5ccc(Cl)cc45)cc3n2)c2ccccc21
inactive: [1] 105% | [2] 103% | [3] 115% | [4] 115% | [5] 133% | [6] 100% | [7] 107% | [8] 88.4% | [9] 117%

COc1ccc2c(c1)c(-c1cc(N)n3nc(-c4cn(C)c5ccccc45)cc3n1)cn2C
active: [1] -44% | [2] -42.2% | [3] -59.6% | [4] -44.5% | [5] -75.2% | [6] -64.4% | [7] -44.6% | [8] -88.3% | [9] -83%

CCN(CC)c1ccc(/C=N/Nc2nc(-c3ccc(C)cc3)cs2)c(O)c1
inactive: [1] 63.7% | [2] 98.1% | [3] 109% | [4] 111% | [5] 108% | [6] 65.2% | [7] 92.2% | [8] 96.2% | [9] 110%

CC(=O)c1c(N)c(C#N)cn1-c1ccc(Cl)cc1Cl
inactive: [1] 80.6% | [2] 101% | [3] 94.6% | [4] 111% | [5] 98.6% | [6] 82.3% | [7] 95.8% | [8] 99.2% | [9] 105%

O=C(c1ccccc1)c1ccc2nc(-c3cccc(Cl)c3)[nH]c2c1
inactive: [1] 105% | [2] 105% | [3] 107% | [4] 111% | [5] 111% | [6] 101% | [7] 104% | [8] 100% | [9] 116%

COc1ccc(NC(=O)[C@H](C)N)cc1C(=O)Nc1cccc(C2CC(=O)c3c(cc(OC)c(OC)c3OC)O2)c1 (stereo partly drawn)
inactive: [1] 85.5% | [2] 96.9% | [3] 113% | [4] 96.9% | [5] 69.4% | [6] 81.7% | [7] 93.4% | [8] 91.1% | [9] 115%

COc1ccc2oc(=O)c(C3(C)NC(=O)c4c(/C=C/C(=O)OC(C)(C)C)cccc4N3)cc2c1 (stereo not drawn)
inactive: [1] 44.7% | [2] 66.9% | [3] 61% | [4] 47.2% | [5] 32.9% | [6] 27.8% | [7] 27.3% | [8] 66.7% | [9] 44.9%

CCOC(=O)/C=C/c1cccc2c1C(=O)NC(C)(c1cc3cc(Br)ccc3oc1=O)N2 (stereo not drawn)
inactive: [1] 43.3% | [2] 88% | [3] 65.6% | [4] 46.1% | [5] 40.2% | [6] 29.1% | [7] 40.1% | [8] 59.4% | [9] 46.5%

CCOC(=O)C1=C(N)N(c2ccccc2)C2=C(C(=O)CC(C)(C)C2)C1c1ccc([N+](=O)[O-])cc1 (stereo not drawn)
inactive: [1] 88% | [2] 97.9% | [3] 99% | [4] 89.8% | [5] 106% | [6] 79.2% | [7] 91.5% | [8] 93.7% | [9] 101%

C#CCOc1ccc(/C=N/Nc2nc(-c3ccc(F)cc3)cs2)cc1OC
inactive: [1] 54.1% | [2] 83.1% | [3] 86.9% | [4] 77.4% | [5] 34.2% | [6] 46.9% | [7] 72.9% | [8] 84.4% | [9] 68.9%

C#CCOc1cc(N(CC)CC)ccc1C(C(=O)NC(C)(C)C)N(C(=O)C1CCc2cc(F)ccc2O1)c1cc(C)cc(C)c1 (stereo not drawn)
active: [5] 9.21%
inactive: [1] 33.3% | [2] 66.6% | [3] 52.4% | [4] 30.4% | [6] 19.6% | [7] 36.1% | [8] 36.3% | [9] 31.3%

Cc1ccc(C(=O)C(c2c[nH]c3ccccc23)c2c[nH]c3ccccc23)cc1
active: [4] -6.44% | [6] -1.59% | [9] -45.7%
inactive: [1] 38.9% | [2] 81.8% | [3] 89.9% | [5] 89.9% | [7] 49% | [8] 32%

COc1ccc(/C=C/c2nc3ccccc3nc2Nc2cccc(C)c2)cc1
inactive: [1] 93.1% | [2] 105% | [3] 92.7% | [4] 101% | [5] 99.3% | [6] 83% | [7] 106% | [8] 97.4% | [9] 105%

COc1ccc2[nH]cc(-c3cc(N)n4nc(-c5cn(C)c6ccccc56)cc4n3)c2c1
active: [1] -19.3% | [2] -97.2% | [3] -66.4% | [4] -1.01% | [5] -71% | [6] -75.9% | [7] -75.6% | [8] -87.6% | [9] -84.7%

COc1cc2oc(-c3cccc(C(=O)Nc4ccc(Cl)cc4)c3)cc(=O)c2c(OCCNC(=O)[C@H](CO)NC(=O)OC(C)(C)C)c1OC
active: [4] 9.69% | [5] -2.01% | [6] 6.54% | [9] -43.4%
inactive: [1] 42% | [2] 35.4% | [3] 55.1% | [7] 23.8% | [8] 32.4%

COc1c(F)ccc(C(=O)Nc2ccc3nc(NC(=O)C4CCCN(S(=O)(=O)c5ccc(C#N)cc5)C4)sc3c2)c1F (stereo not drawn)
inactive: [10] 88.9% | [1] 90.3% | [2] 101% | [4] 96.8% | [6] 85.7% | [8] 75.5% | [9] 96.9%

C#CCOc1ccc(/C=N/Nc2nc(-c3cc4cc(Br)ccc4oc3=O)cs2)cc1OC
inactive: [1] 29.8% | [2] 77.8% | [3] 51.7% | [4] 43.4% | [5] 45.5% | [6] 34.3% | [7] 49.5% | [8] 50.8% | [9] 88.1%

Cc1ccc(-c2nc(C#N)c(S(=O)(=O)N3CCN(S(=O)(=O)c4ccccc4)CC3)o2)cc1
active: [5] -20.4% | [6] -87.8% | [8] -87.1% | [9] -62.1%
inactive: [1] 69.2% | [2] 77.9% | [3] 87.7% | [4] 32.6% | [7] 57.9%

O=C(Nc1ccccc1)N1CCN(c2cc(-c3cn(-c4ccccc4)nc3-c3cccc(O)c3)ccn2)CC1
inactive: [10] 71% | [1] 75.4% | [2] 104% | [4] 70% | [6] 74.1% | [7] 53.9% | [8] 94.6% | [9] 45.1%

O=C(c1ccccc1)C(c1c[nH]c2ccccc12)c1c[nH]c2ccccc12
inactive: [1] 41.7% | [2] 96.5% | [3] 83.5% | [4] 29.8% | [5] 76.7% | [6] 35.9% | [7] 70.2% | [8] 78.7% | [9] 58.5%

Cn1cc(-c2cc3nc(-c4c[nH]c5ccc(Br)cc45)cc(N)n3n2)c2ccccc21
active: [1] -35% | [2] -48.8% | [3] -74.4% | [4] -52.9% | [5] -73.6% | [6] -68.9% | [7] -71.7% | [8] -89.6% | [9] -83.5%

COc1cc(-c2nc3ccc(C)cc3[nH]2)ccc1OCc1nnc(-c2ccc(Br)cc2)o1
inactive: [1] 57.5% | [2] 65.6% | [3] 48% | [4] 31.3% | [5] 18.8% | [7] 49.8%
active: [6] 8.24% | [8] -50.8% | [9] 3.01%

COc1cc2c(c(OC)c1OC)C(=O)CC(c1cccc(NC(=O)c3cc(NC(=O)[C@H](C)N)ccc3Cl)c1)O2 (stereo partly drawn)
active: [6] 1.34%
inactive: [1] 48.9% | [2] 81.2% | [3] 79.1% | [4] 51.4% | [5] 17.9% | [7] 56% | [8] 45% | [9] 74.5%

CC1(C)CC[C@]2(C(=O)O)CC[C@]3(C)C(=CCC4[C@@]5(C)C[C@@H](O)[C@@H]6OC(c7ccc(F)cc7)OC[C@@]6(C)C5CC[C@]43C)C2C1 (stereo partly drawn)
active: [5] 1.62% | [6] 8.38% | [9] -2.36%
inactive: [1] 34.4% | [2] 29% | [3] 47.5% | [4] 15.7% | [7] 17% | [8] 39.6%

O=[N+]([O-])c1ccc(/C=C/c2nc3ccccc3n3c(=S)[nH]nc23)cc1
inactive: [1] 65.3% | [2] 84.1% | [3] 80.2% | [4] 78% | [5] 68.2% | [6] 63.6% | [7] 77% | [8] 102% | [9] 104%

O=C(c1ccccc1)c1ccc2nc(-c3ccc(F)cc3)[nH]c2c1
active: [6] -59.7%
inactive: [1] 25.4% | [2] 97.2% | [3] 83.5% | [4] 51.4% | [5] 90.5% | [7] 82.2% | [8] 39% | [9] 85.8%

Cn1cc(-c2cc(N)n3nc(-c4cn(C)c5ncc(Br)cc45)cc3n2)c2cc(Br)cnc21
inactive: [1] 78% | [2] 69.1% | [6] 51.2% | [9] 12.3%
active: [10] -31.1% | [4] -65.6% | [7] -22.3% | [8] -40.8%
